Screening data: PubChem, Sanford-Burnham Center for Chemical Genomics
KKLEB tox – reduces viability of KKLEB cystic fibrosis airway cells; KKLEB CF airway cells viability, ATPlite luminescence, overnight; active compounds read low; cells stimulated with P. aeruginosa culture filtrate; hit rate 0.36% among 360,000; activity change (cytotoxicity), % at 5 µM;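 active = corrected activity change at or below -50% at 5 µM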
TROY signal inh – blocks TROY-dependent signaling in reporter cells. Q293 LMP1-TROYcd NF-kB luciferase reporter, 4 h. AID 1347056. inhibition, % at 10 µM. hit rate 0.98% among 360,000;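 active = compounds whose plate-normalised and pattern-corrected inhibition of the luciferase reporter signal at the single screening dose is 50% or more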
HIF-2a block – blocks HIF-2a reporter activity | 786-0 RCC cells HIF-2a reporter, luciferase luminescence, overnight | inhibition, % at 18.8 µM | hit rate 0.72% among 360,000 | AID 624352;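 active = inhibition of the luminescence signal of 40% or more relative to plate controls, in a single-dose primary screen at 18.75 µM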
Peg3 promoter – Peg3 promoter activity inhibition; HeLa PEG-Prom luciferase reporter, luminescence, overnight; inhibition, % at 20 µM; hit rate 1.7% among 360,000; AID 588405;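 active = inhibition of at least 50% at 20 µM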
CF NFkB block – inhibitors of cystic fibrosis induced NF-kB; hit rate 0.86% among 360,000; inhibition, % at 5 µM; KKLEB NF-kB-GFP reporter, PAF-induced, GFP fluorescence overnight;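 active = at least 50% inhibition at 5 µM, scaled per plate between neutral and stimulator controls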;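 also: PAF is a Pseudomonas aeruginosa culture filtrate used as stimulus; plate controls were PAF-stimulated DMSO wells for no effect and unstimulated DMSO wells for full effect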
TWEAK Fn14 block – TWEAK-Fn14 signaling inhibition. inhibition, % at 10 µM. hit rate 2% among 360,000. TWEAK-stimulated Fn14 reporter cells, luciferase luminescence, 8 h; in the data active = inhibition above about 50%
The depositor's hits bear a star; . = no result shown. Compounds with a hit are over-represented: about 4% of the library has one in this group of screens.

SMILES	KKLEB tox	TROY signal inh	HIF-2a block	Peg3 promoter	CF NFkB block	TWEAK Fn14 block
CC(=O)NC1Sc2ccccc2N=C1c1ccccc1 (configuration not stated)	16	.	-176	-200	-7	53*
CCc1nc2c(OCCC3CCCCC3)cccn2c1N(C=O)Cc1ccccc1	-24	-5	12	66*	39	17
COc1cc(C(=O)Nc2cc(-c3cn4cccnc4n3)ccc2C)cc(OC)c1OC	6	0	-4	-1	-24	92*
COc1ccc(CCNC(=O)CN(c2cc(C)cc(C)c2)S(=O)(=O)c2c(C)noc2C)cc1OC	-6	1	2	21	35	-8
CCOc1ccccc1NC(=O)Cn1nnc(C(=O)NCc2ccco2)c1N	-15	9	30	-2	36	-31
COc1cc(-c2cnc3c(NC=O)cc(-c4cccc(C(F)(F)F)c4)cn23)cc(OC)c1OC	-20	39	-42	22	28	75*
CCCn1nnc(NC(=O)Cc2ccccc2)n1	-1	-1	3	1	3	14
Cc1c(/C=N/NC(=O)c2sc3ccccc3c2Cl)cnn1C	-2	-60	-33	12	16	8
CCOc1ccc2nc3cc(N=Nc4ccc(N)nc4N)ccc3c(N)c2c1	-2	-22	11	74*	-100	-118
Clc1ccc(C2=Nn3c(Cn4nnc5ccccc54)nnc3SC2)cc1	5	-4	20	22	-20	-24
CC1CCN(C2=NC(=O)/C(=C/c3ccccc3F)S2)CC1	8	79*	33	37	-15	95*
COCCNC(=O)/C(C#N)=C/c1cccc(/C=C(\C#N)C(=O)NCCOC)c1	2	28	40	20	21	65*
CCOc1ccccc1C=NNC(=O)C(=O)NN=Cc1ccccc1OCC	-5	-7	10	17	-2	-12
O=c1cc(C(F)(F)F)[nH]c2ccc(OC(F)(F)F)cc12	-4	48	-15	38	26	-4
CCOC(=O)c1oc2ccccc2c1CN1CCN(C)CC1	7	.	13	-6	-3	86*
O=C(Nc1ccc(OCc2ccccc2)cc1)Nc1ccccc1C(=O)NCCCN1CCOCC1	-5	-28	-105	-45	-10	89*
O=C(Nc1ccccc1)C1=C[C@@H](C2CCCCC2)C[C@@H](OCc2ccc(CO)cc2)O1	-2	73*	-84	-29	24	57*
FC(F)(F)c1cc(CO[C@@H]2CCCN[C@@H]2c2ccccc2)cc(C(F)(F)F)c1	4	11	-2	72*	12	-4
COc1ccc(OC)c(/C=N/NC(=O)c2csc3ccccc23)c1	-7	-24	-14	-5	10	1
CS(=O)(=O)N(Cc1ccc(C(=O)NC2CCCC2)cc1)c1ccccc1	8	13	2	-36	-4	-10
C[C@H](CO)N1C[C@H](C)[C@@H](CN(C)Cc2ccc3c(c2)OCO3)Oc2c(NS(C)(=O)=O)cccc2C1=O	4	-9	6	-3	-4	21
COc1ccccc1-c1nnc(SC(C(=O)c2c[nH]c3ccccc23)c2ccccc2)n1C (configuration not stated)	-8	34	35	54*	19	43
O=C(Nc1ccccc1C(=O)Nc1nnc(C(F)(F)F)s1)c1ccccc1Cl	-61*	66*	-4	48	56*	62*
CC(C)c1ccc(NC(=O)C2CCC(CNC(=O)[C@@H]3Cc4ccccc4CN3)CC2)cc1 (some centres not stated)	3	-10	-19	1	5	0
CC(C)(C)NC(=O)Nc1ccc(Cn2cc(C(F)(F)F)ccc2=O)cc1	-16	4	17	8	2	3
SMILES	KKLEB tox	TROY signal inh	HIF-2a block	Peg3 promoter	CF NFkB block	TWEAK Fn14 block
CNC(=O)/C(=C\c1cccc(Oc2ccccc2)c1)NC(=O)c1ccccc1	1	-20	5	27	-28	-3
COc1ccc(C(=O)NC(=S)NNC(=O)COc2ccccc2)cc1	10	17	16	23	12	63*
O=C(NCc1cccnc1)c1c[nH]c2cc3c(cc2c1=O)OCCO3	-18	49	-76	-219	28	70*
Nc1cccc2c1C(=O)N(C(=O)c1ccco1)C2=O	3	-23	6	11	9	-13
FC(F)(F)c1nc(-c2cccs2)ncc1-c1nnnn1-c1ccc(Cl)cc1	2	66*	6	69*	4	99*
COc1ccc(OC(=O)N2C/C(=C/c3ccccc3)C(=O)/C(=C\c3ccccc3)C2)cc1	-37	17	59*	105*	64*	90*
CCOC(=O)C(=NC(C)CC)NNc1cccc(C(F)(F)F)c1 (configuration not stated)	6	0	0	0	3	58*
Cc1ccc(-c2cc(C(=O)Nc3sc4c(c3C(=O)NCc3ccco3)CCC4)[nH]n2)c(O)c1	-22	-8	16	35	15	-6
COc1cc(-c2cnc3c(NC=O)cc(-c4ccsc4)cn23)cc(OC)c1OC	-22	16	-25	76*	24	18
CC1=C(C(=O)N(C)C)CC(CC(=O)NC2CCCCC2)C(=O)N1CCCN1CCCC1=O (configuration not stated)	-1	-7	10	60*	13	1
CN(C)/C=C(\C=N\OCc1ccc(Cl)cc1Cl)C(=O)Nc1ccc(Cl)c(Cl)c1	-60*	-13	6	11	56*	-2
O=C(COc1ccc2ccc(=O)oc2c1)Nc1cccc(S(=O)(=O)N2CCCCC2)c1	-16	41	-11	5	19	53*
CN(C)c1ncnc2[nH]ncc12	-7	-12	6	2	18	-11
Cc1ccc(OCCCNCCO)c(Br)c1	11	20	-37	2	-1	53*
NC1=NC(c2ccc(Cl)cc2)N(c2ccc(S(N)(=O)=O)cc2)C(N)=N1 (configuration not stated)	2	-1	7	14	-11	-3
Cc1ccccc1Cn1ccc(NC(=O)c2cnn3c(C(F)(F)F)cc(-c4ccco4)nc23)n1	0	25	0	51*	28	46
CC(Nc1cccc(F)c1)C(=O)Nc1ccc(S(N)(=O)=O)cc1 (configuration not stated)	-3	10	5	-1	10	-5
COc1cccc(Oc2nc(-c3ccncc3)nc3ccccc23)c1	-5	-20	13	13	17	-20
O=C(NCC(c1ccco1)N1CCc2ccccc21)c1cccc([N+](=O)[O-])c1 (configuration not stated)	1	-4	10	15	-4	8
